Experimental findings from PubChem BioAssay (NCI) are described below.

Some test systems named below: HCT-15 colon; HT29 colon; SNB-75 CNS; SNB-19 CNS; U251 CNS; PC-3 prostate; SK-MEL-5 melanoma; UACC-62 melanoma; LOX IMVI melanoma; SK-MEL-28 melanoma.
What all share (experiment): NCI-60 one-dose screen, 48 h (100 = growth as untreated, 0 = no growth, -100 = all killed)
Common to all, as to conditions: 10 µM unless noted

SMILES strings stand for the structures. The panel holds about 83,000 compounds, 20% with a hit somewhere; the sample as a whole holds those more often.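 For each line, cells grew in 96-well plates with the test compound present at a single concentration for 48 hours.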 Unmarked numbers belong to inactive results. Active and inactive are the calls of the source. Rule for the calls: active = growth percent below 10; inactive = the rest.

Turning to `CCOc1ccc2[nH]c(=O)c(C(c3nnnn3CC3CCCO3)N3CCN(Cc4ccccc4)CC3)cc2c1` (stereo not given), the growth with HCT-15 colon was 99.7%; in the experiment on HT29 colon it was 117%; in the experiment on SNB-75 CNS, -22.2% (active); with SNB-19 CNS, 38.5%; in the experiment with U251 CNS it was 60.9%; with PC-3 prostate it was 94%. The growth is 104% in the experiment with SK-MEL-5 melanoma, 76.3% with UACC-62 melanoma, 87.2% in the experiment with LOX IMVI melanoma and 101% in the experiment with SK-MEL-28 melanoma.

Turning to `CC(C)(C)OC(=O)N1C/C(=C\c2ccc(F)cc2)C(=O)/C(=C/c2ccc(F)cc2)C1`, the growth in the experiment on HCT-15 colon was -61% (active); in the experiment on HT29 colon, -87.2% (active); with SNB-75 CNS, 13.2%; in the experiment with SNB-19 CNS it was -89.6% (active); with U251 CNS, -100% (active); in the experiment with PC-3 prostate, -31.1% (active). Moreover, the growth in the experiment on SK-MEL-5 melanoma was -92.3% (active); in the experiment on UACC-62 melanoma, -96.1% (active); in the experiment with LOX IMVI melanoma, -100% (active); in the experiment on SK-MEL-28 melanoma, -95.9% (active).

As to `Cc1ccc(C2CC(c3ccc(NC(=O)Nc4ccccc4)cc3)=NN2c2ccc(S(N)(=O)=O)cc2)cc1` (stereo not given), the growth in the experiment with HCT-15 colon was -68% (active); in the experiment with HT29 colon, -62% (active); in the experiment on SNB-75 CNS, -68.1% (active); in the experiment with SNB-19 CNS, -99.8% (active); in the experiment on U251 CNS, -96.1% (active); in the experiment with PC-3 prostate, -59% (active). Besides, the growth in the experiment with SK-MEL-5 melanoma was -96.6% (active); in the experiment on UACC-62 melanoma, -96.2% (active); in the experiment on LOX IMVI melanoma, -100% (active); in the experiment with SK-MEL-28 melanoma, -99.7% (active).

Take `Cn1cc(-c2cc(N)n3nc(-c4c[nH]c5ccccc45)cc3n2)c2cc(F)ccc21`: the growth in the experiment on HCT-15 colon is -77.5% (active); in the experiment on HT29 colon it was -35.4% (active); in the experiment with SNB-75 CNS, 71.5%; in the experiment on SNB-19 CNS it was 15%; with U251 CNS, -39.4% (active); with PC-3 prostate, 17.4%. The growth was 67.4% in the experiment with SK-MEL-5 melanoma, 66.3% in the experiment with UACC-62 melanoma, -80.7% (active) with LOX IMVI melanoma and 77.5% with SK-MEL-28 melanoma.

Consider `COc1ccc(-c2cc(C(=O)Oc3ccc(C=O)cc3OC)nn2-c2ccc(S(C)(=O)=O)cc2)cc1`, for which the growth with HCT-15 colon was 81.9%; in the experiment on HT29 colon it was 110%; with SNB-75 CNS, 99.9%; in the experiment on SNB-19 CNS, 94.5%; in the experiment with U251 CNS it was 101%; with PC-3 prostate it was 90.7%. Also, the growth is 98% with SK-MEL-5 melanoma, 88% in the experiment on UACC-62 melanoma, 90.1% in the experiment with LOX IMVI melanoma and 117% in the experiment on SK-MEL-28 melanoma.

With `N#Cc1ccc(C(=O)CSc2nc3c(c(Nc4ccc(S(N)(=O)=O)cc4)n2)CCC3)cc1`, the growth in the experiment with HCT-15 colon is 49.9%; in the experiment with HT29 colon, 55.8%; with SNB-75 CNS it was 8.38% (active); in the experiment on SNB-19 CNS it was -13.3% (active); with U251 CNS, -85.2% (active); with PC-3 prostate, 65.3%. In addition, the growth was 71.9% in the experiment on SK-MEL-5 melanoma, 83.1% with UACC-62 melanoma, 1.66% (active) in the experiment with LOX IMVI melanoma and 48.5% in the experiment with SK-MEL-28 melanoma.

For `Cc1nn(-c2ccccc2)c2ncn(CC(=O)N/N=C/c3ccccc3O)c(=O)c12`, the growth in the experiment with HCT-15 colon is 20.8%; in the experiment with HT29 colon, 28.2%; in the experiment on SNB-75 CNS, 76.1%; in the experiment on SNB-19 CNS it was 57.1%; with U251 CNS it was 40.2%; in the experiment on PC-3 prostate, 43.3%. The growth in the experiment with SK-MEL-5 melanoma is 28.9%; with UACC-62 melanoma, 34.3%; in the experiment on LOX IMVI melanoma, 10.4%; in the experiment with SK-MEL-28 melanoma it was 66.9%.

For `CCOc1ccccc1[C@H]1C(C(=O)c2ccc(Cl)cc2)C2(N[C@@H]1c1ccccc1)C(=O)Nc1ccc(Br)cc12` (stereo not given in full), the growth in the experiment with HCT-15 colon was -5.64% (active); in the experiment on HT29 colon, -62.1% (active); with SNB-75 CNS it was 44.4%; in the experiment on SNB-19 CNS it was 17.1%; with U251 CNS, 0.419% (active); with PC-3 prostate it was 5.34% (active). In addition, the growth is -89.3% (active) in the experiment on SK-MEL-5 melanoma, -46.8% (active) in the experiment on UACC-62 melanoma, -100% (active) in the experiment with LOX IMVI melanoma and -23.4% (active) with SK-MEL-28 melanoma.

As for `COc1cccc(/C=C/c2nc3ccccc3c(=O)n2CC(=O)Nc2ccccc2)c1`, the growth was 67.8% with HCT-15 colon; 58.5% in the experiment on HT29 colon; -35.9% (active) in the experiment on SNB-75 CNS; 40.4% with SNB-19 CNS; 7.15% (active) with U251 CNS; 76.1% in the experiment on PC-3 prostate. In addition, the growth was 73.6% in the experiment with SK-MEL-5 melanoma, 67.2% in the experiment on UACC-62 melanoma, 26.8% in the experiment with LOX IMVI melanoma and 76.5% in the experiment with SK-MEL-28 melanoma.

On to `COc1ccc2[nH]c(O)c(N=Nc3nc(-c4ccc(Cl)cc4)cs3)c2c1`, for which the growth is -53.3% (active) in the experiment on HCT-15 colon; -18.4% (active) in the experiment on HT29 colon; -66.9% (active) in the experiment with SNB-75 CNS; 24.1% in the experiment on SNB-19 CNS; -75.6% (active) in the experiment with U251 CNS; -10.5% (active) in the experiment on PC-3 prostate. Further, the growth in the experiment with SK-MEL-5 melanoma was 8.45% (active); in the experiment on UACC-62 melanoma, -32.3% (active); in the experiment on LOX IMVI melanoma, -54.9% (active); with SK-MEL-28 melanoma it was -24.2% (active).

Consider `CC1=C(C(=O)Nc2ccccc2)C(c2cccc(Cl)c2Cl)n2c(nc3ccccc32)N1` (stereo not given), for which the growth is 35.5% in the experiment with HCT-15 colon; 22.1% with HT29 colon; 47.2% with SNB-75 CNS; 67.5% in the experiment with SNB-19 CNS; 57.2% in the experiment on U251 CNS; 18.1% in the experiment with PC-3 prostate. The growth is 46.7% with SK-MEL-5 melanoma, 46.7% in the experiment on UACC-62 melanoma, 49.5% with LOX IMVI melanoma and 65.5% in the experiment on SK-MEL-28 melanoma.

As to `COc1ccc2[nH]c(=O)c(CSc3ccccc3Nc3nccc(-c4ccc5c(c4)OCO5)n3)cc2c1`, the growth in the experiment with HCT-15 colon is 74.3%; with HT29 colon it was 75.2%; in the experiment on SNB-75 CNS it was 71.8%; with SNB-19 CNS it was 81.6%; with U251 CNS it was 88.6%; with PC-3 prostate, 68.1%. Besides, the growth in the experiment with SK-MEL-5 melanoma is 58.9%; in the experiment with UACC-62 melanoma, 79.2%; with LOX IMVI melanoma it was 89.6%; in the experiment with SK-MEL-28 melanoma it was 95.9%.

Turning to `Nc1nc(-c2ccccc2)c(N=Nc2ccc(Cl)cc2Cl)s1`, the growth with HCT-15 colon was -86% (active); with HT29 colon it was -60.4% (active); with SNB-75 CNS it was -36.5% (active); in the experiment with SNB-19 CNS, -18.1% (active); with U251 CNS, -10.7% (active); with PC-3 prostate, -1.78% (active). For the same compound, the growth with SK-MEL-5 melanoma was -99.2% (active); with UACC-62 melanoma it was -49.5% (active); with LOX IMVI melanoma, -99.5% (active); with SK-MEL-28 melanoma, -55.8% (active).
